Data reported in PMC7819943, “Rice protein-binding microarrays: a tool to detect cis-acting elements near promoter regions in rice”.
Over roughly 39,000 sequences, “fluorescence intensity (a.u.)” has its median near 4,300; the highest 2% begin near 39,000. Shown is part of a subset that was picked to be rich in the highest values.

Molecular target: T1, OsSMF1 (Oryza sativa, UniProt Q6ZLB0 1-436)
T1 sequence: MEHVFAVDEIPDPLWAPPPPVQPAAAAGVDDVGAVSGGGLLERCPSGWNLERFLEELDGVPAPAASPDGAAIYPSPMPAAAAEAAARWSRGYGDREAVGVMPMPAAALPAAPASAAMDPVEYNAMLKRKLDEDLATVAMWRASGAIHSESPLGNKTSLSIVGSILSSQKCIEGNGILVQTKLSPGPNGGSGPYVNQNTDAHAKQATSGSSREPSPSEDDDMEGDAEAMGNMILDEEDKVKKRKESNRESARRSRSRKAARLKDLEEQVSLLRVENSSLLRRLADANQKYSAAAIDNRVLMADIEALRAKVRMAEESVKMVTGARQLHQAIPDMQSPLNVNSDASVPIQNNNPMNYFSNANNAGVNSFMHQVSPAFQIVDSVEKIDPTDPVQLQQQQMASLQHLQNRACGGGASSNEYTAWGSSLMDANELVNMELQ
Assay: protein-binding microarray (RPBM); PBS, 2% BSA, 51.3 ng/ul salmon testes DNA, 50 uM zinc acetate, 200 nM TF, 25 C, 1 h; high values mean tight binding
Details: protein: recombinant; tags: N-terminal polyhistidine and DsRed monomer fusion (pET32a); chain copies: 2; label: CyDye5-dUTP incorporated in the synthesized complementary strand; 3' TTTTT single-stranded linker to array surface; dsDNA, one strand shown
Method in brief: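 Using Ni–NTA, transcription factors fused N-terminally to polyhistidine and DsRed were purified after expression in E. coli BL21-CodonPlus. These were incubated at 200 nM with a blocked, double-stranded custom Agilent array for 1 h at 25 °C in a buffer containing 50 µM zinc acetate, and the array was washed. The binding signal is per-feature fluorescence intensity (arbitrary units) on an Axon 4000B scanner.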

| Sequence | binding signal |
| --- | --- |
| CCCCTACTATTTTCTAGGCTAGGAAGCGTGCGATCTTTTCCGGAGTCACCTAGTGCAG | 3240 fluorescence intensity (a.u.) |
| ATACAAAACTAGAAACAAGACATACCAACATCACAACATGCGGAGTCACCTAGTGCAG | 26100 fluorescence intensity (a.u.) |
| TACTTTATTTTGATTTTCGTGGGAGGTGACGTGGGCGCTTCGGAGTCACCTAGTGCAG | 19300 fluorescence intensity (a.u.) |
| CAAGCAATGCAAGGCAAGAGGTAATTGGCCGTGGAATCCACGGAGTCACCTAGTGCAG | 4720 fluorescence intensity (a.u.) |
| TCTTCCAAATGAACTGGCAATATACTTGTACACGTTCTGTCGGAGTCACCTAGTGCAG | 3190 fluorescence intensity (a.u.) |
| AAGTTTGGCTGTATTTATTCCACACCATAATTGAAAGTTTCGGAGTCACCTAGTGCAG | 3160 fluorescence intensity (a.u.) |
| GAAATCTAATTTTATCCACGAGACTATAGTGAGCCTACTCCGGAGTCACCTAGTGCAG | 39700 fluorescence intensity (a.u.) |
| GGGATGTCACACCGTCGAAGGCGTCCAGCTGTCAACATATCGGAGTCACCTAGTGCAG | 4720 fluorescence intensity (a.u.) |
| CAATAGACTTCAAGGAAGCATACCAATACCAGTAACCACACGGAGTCACCTAGTGCAG | 40800 fluorescence intensity (a.u.) |
| TTGTTAATTACCGCGATTGATGTCGAGCTTGCATTTTGATCGGAGTCACCTAGTGCAG | 3540 fluorescence intensity (a.u.) |
| ATGTGACTACCACCTCTAAATTTATCTATTTTATTCACTCCGGAGTCACCTAGTGCAG | 18600 fluorescence intensity (a.u.) |
| ATCATCTAGTTAAGACTGTTTGTATGCAACTATGCATGTACGGAGTCACCTAGTGCAG | 31400 fluorescence intensity (a.u.) |
| CGCCACCGTCACCGACCGCGCGCGCACGCACGCACACTCCCGGAGTCACCTAGTGCAG | 3390 fluorescence intensity (a.u.) |
| ATTCTAATGACACCTAAGTGCCACGTCAACGCCACGTGGACGGAGTCACCTAGTGCAG | 45100 fluorescence intensity (a.u.) |
| GCATGCGGGATAGGAGCTTGACTAGCATGACGAGGCAGAACGGAGTCACCTAGTGCAG | 5890 fluorescence intensity (a.u.) |
| GGATTTAACACTAGAGACCCTAATTTTGCTGCTCAGGCGACGGAGTCACCTAGTGCAG | 28500 fluorescence intensity (a.u.) |
| GCGCGCCACGCCACGCCACGCGCCCACGCCTCGCCTCGCCCGGAGTCACCTAGTGCAG | 10000 fluorescence intensity (a.u.) |
| TAAAATCTAGATGCAATGAGTTATTTCATATGATTTGAAACGGAGTCACCTAGTGCAG | 17000 fluorescence intensity (a.u.) |
| GCTTGCTCGCCGGCGGTGTGGGAATGATGACTCCCAGCCCCGGAGTCACCTAGTGCAG | 4050 fluorescence intensity (a.u.) |
| AGGCTCCCCTGAGTCGTGACGTGCACTCGAAAGTCGAAAGCGGAGTCACCTAGTGCAG | 41100 fluorescence intensity (a.u.) |
| GAACTACTAAACGGTACGTCTTTTCGTTTAAAAGAATATCCGGAGTCACCTAGTGCAG | 39400 fluorescence intensity (a.u.) |
| CACGTGTTTTCTCGATGTCCACGTGGTGATGTGGAATTGTCGGAGTCACCTAGTGCAG | 14800 fluorescence intensity (a.u.) |

| Sequence | binding signal |
| --- | --- |
| TTGGCGTGTGTGCAGCATTTGCGGCGGCGGCTGAGAAAGACGGAGTCACCTAGTGCAG | 31100 fluorescence intensity (a.u.) |
| TGTTAGTTTTGCATGCACAGAGATGATTAGGCAGTAGCAACGGAGTCACCTAGTGCAG | 3940 fluorescence intensity (a.u.) |
| AGGTGCAGATGCTACTACTGATCTGGAACAGTGATCTCCACGGAGTCACCTAGTGCAG | 3180 fluorescence intensity (a.u.) |
| CGCCGCCGCCGTCGCTGCCGCCGCCGCCGCCGCCTAGGGTCGGAGTCACCTAGTGCAG | 29300 fluorescence intensity (a.u.) |
| GCATATGGGGCATATATACGTACATGACTGAATCATCGTTCGGAGTCACCTAGTGCAG | 3250 fluorescence intensity (a.u.) |
| GGACGGTTTCGCTGATGTGGCGCCTACGTGGCATCCTAATCGGAGTCACCTAGTGCAG | 20300 fluorescence intensity (a.u.) |
| TTTTCCGGATCGAATTGCCACGTAAGCGCCACGTCAATGACGGAGTCACCTAGTGCAG | 48300 fluorescence intensity (a.u.) |
| CGCACCCGCACAGCACCACACCACCTGCCTAGCGCCAAGCCGGAGTCACCTAGTGCAG | 3560 fluorescence intensity (a.u.) |
| CGCGGCGCGCACACGCCATGCCGGCATGCCGTGGCATACCCGGAGTCACCTAGTGCAG | 3990 fluorescence intensity (a.u.) |
| CAAAGGAACACATCTGGGTCATCAGACAACTCAATAGAGTCGGAGTCACCTAGTGCAG | 43000 fluorescence intensity (a.u.) |
| ATTTACTGCCTATTCGTGAGTTGGTCCTCCTGACTCTGACCGGAGTCACCTAGTGCAG | 3750 fluorescence intensity (a.u.) |
| CACAAATGAAGAAACAAGGTGTTGCATCACCAGTCATGGGCGGAGTCACCTAGTGCAG | 6740 fluorescence intensity (a.u.) |
| CCCTTCCGGCTTCCACGCGTCGGGAACCGAAGTCCAAACCCGGAGTCACCTAGTGCAG | 3360 fluorescence intensity (a.u.) |
| AATCTGCACCGGTTTTGATAGTTAAGGGACTAATTGTATCCGGAGTCACCTAGTGCAG | 41700 fluorescence intensity (a.u.) |
| CGGCAACAGCGGTGACAACGTGACGACGGGTGACGAGGCGCGGAGTCACCTAGTGCAG | 5320 fluorescence intensity (a.u.) |
| ATTTTGACTGATGTGACGTTTGCGTGGCTGGTTTGATTAGCGGAGTCACCTAGTGCAG | 4770 fluorescence intensity (a.u.) |
| TTACATACTGTATCATACTGACGTCAACGTATAATATTCCCGGAGTCACCTAGTGCAG | 8340 fluorescence intensity (a.u.) |
| TGAAAATGGTGTTGGCATCATAAAATATTTAACCAACCCCCGGAGTCACCTAGTGCAG | 3150 fluorescence intensity (a.u.) |
| ACTATATATATACACTACGGTTGACAAAGACATCCCAACACGGAGTCACCTAGTGCAG | 3240 fluorescence intensity (a.u.) |
| TAGCAGGTTTCCTGCCAACTTGGCACACTTGCTTCGTGGTCGGAGTCACCTAGTGCAG | 3620 fluorescence intensity (a.u.) |
| TGTGTTCTCAATTTTGCGTGTTCTCAATGACACGTGAACACGGAGTCACCTAGTGCAG | 5630 fluorescence intensity (a.u.) |
